Measurements as given in PubChem BioAssay AID1347416 (National Center for Advancing Translational Sciences (NCATS), 2020).
About 1,600 (39%) of roughly 4,100 compounds were called active. Roughly 25% stayed inconclusive and do not appear here. Calls follow the shape of the dose curve; as a rule, active = well fitted inhibition curve with a large enough effect; inconclusive = small, poorly fitted or top-dose-only effect; inactive = no such curve, though single readings can be large or run the other way. The list shows a part of the results. Where a call stands in place of a potency, no number is given.
Potency is read from the fitted curve at half-maximal effect.

Assay: qHTS Validation assay for Inhibitors of Plasmodium falciparum Dd2 growth in vitro; also: nearly all actives have a fitted effect of over 70% in size
Settings: P. falciparum Dd2 in RBCs, SYBR Green growth, 72 h; series mostly up to 28.7 µM
Procedure, shortened: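 P. falciparum Dd2-infected red blood cells (2.5% hematocrit, 0.3% parasitemia) grown 72 h at 37 °C under 5% O2 with compounds in a titration, 29 uM to 0.5 nM final. Growth read as SYBR Green-1 fluorescence after ~16 h lysis; artesunate 300 nM as positive control.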
With CC1(COc2ccccc2)COc2ccc(C(=O)NCc3cnccn3)cc2N1 (stereo unspecified) the Potency was “inactive”.
For CCOc1cc2[nH]c(=O)n(Cc3ccc(C(=O)N4CCN(c5cccc(Cl)c5)CC4)cc3)c(=O)c2cc1OCC, the Potency was “inactive”.
With COc1ccc(C2=C(Nc3ccc(C)cc3)c3ccccc3C2=O)cc1 the Potency was 4.73 µM (active).
With O=c1c(-c2ccccc2)n[nH]c2ccccc12 the Potency was “inactive”.
In the case of CCN1CCN(c2nc(SC)nc3sc4c(c23)CC(C)(C)OC4)CC1, the Potency is reported as “inactive”.
For O=C(CCn1c(=O)c2cccn2c2cccnc21)NCc1ccc(F)cc1, the Potency was “inactive”.
With COc1cccc(OC)c1C(=O)Nc1cccc(-c2nc3cc(C)cc(C)c3o2)c1 the Potency was “inactive”.
For CCc1ccc(NC(=O)CSc2nc3n[nH]c(C)c3c(=N)n2-c2ccc(C)cc2)cc1, the Potency was 6.68 µM (active).
With COc1ccc(N2Cc3c(ncnc3N3CCN(Cc4ccccc4)CC3)N(C)CC2=O)cc1 the Potency was “inactive”.
For Cc1ccc([S+](=O)([O-])N2CCC3(CCN(Cc4cccs4)c4ccccc4O3)CC2)cc1, the Potency was 18.8 µM (active).
With COc1ccc(C(=O)NCc2nnc3c(-c4nc(C(C)C)no4)cccn23)cc1F the Potency was “inactive”.
In the case of CCOc1cccc(CC(=O)Nc2ccc3nc(N4CCCCC4)cc(C)c3c2)c1OCC, the Potency is reported as 6.68 µM (active).
In the case of Cc1nc(-c2ccccc2)n(CC(=O)Nc2ccc(Cl)cc2)c(=O)c1CCO, the Potency is reported as 16.8 µM (active).
In the case of Nc1nonc1-n1nnc(C(=O)N/N=C/c2ccc(Br)cc2)c1-c1ccc2c(c1)OCO2, the Potency is reported as 0.422 µM (active).
For N#Cc1ccc(C23CC4CC(CC(C4)C2)C3)[nH]c1=O, the Potency was “inactive”.
For Cc1ccc(CN2CCCN(Cc3ccncc3)C(c3ccccc3)CC(=O)NCC2)o1 (stereo unspecified), the Potency was 7.5 µM (active).
With CCN1C(=O)c2cccc3c(S(=O)(=O)Nc4ccccc4)ccc1c23 the Potency was “inactive”.
For O=C(CC1CCCN(c2cnn(CC3CC3)c(=O)c2)C1)NCc1ccccc1 (stereo unspecified), the Potency was “inactive”.
In the case of Cc1ccc(-c2nc3ccccc3c(=O)n2O)cc1, the Potency is reported as “inactive”.
For Cc1nccn1C1(C(=O)O)CCN(Cc2ccc(-c3ccn[nH]3)o2)CC1, the Potency was “inactive”.
With COc1ccc(CC(=O)NCc2ccccn2)cc1OC the Potency was 7.5 µM (active).
For CN(C)c1cc[n+](CC(=O)c2ccc(Br)cc2)cc1, the Potency was 7.5 µM (active).
With Cc1ccc(C(=O)c2cc(C)sc2NC(=O)CN2CCN(C(=O)c3ccco3)CC2)cc1 the Potency was 7.5 µM (active).
With O=C(COc1ccc(Cl)cc1)N1C[C@@H](CO)[C@H](c2ccccn2)C1 the Potency was “inactive”.
In the case of COc1ccc(C2c3[nH]c4ccccc4c3C[C@H]3C(=O)N(C4CCN(Cc5ccccc5)CC4)CC(=O)N23)c(OC)c1 (stereo partly specified), the Potency is reported as 2.37 µM (active).
With CCOC(=O)c1cccc(NC(=O)Cn2ncc3c4ccccc4n(Cc4ccccc4)c3c2=O)c1 the Potency was “inactive”.
For COc1cc(Br)c(C(C)NC(=O)c2cccc(Br)c2)cc1OC (stereo unspecified), the Potency was 2.11 µM (active).
With Cc1ccc(NC(=O)CCS(=O)(=O)c2cc(Br)cc3c2N(C(=O)C2CC2)CC3)cc1 the Potency was 2.37 µM (active).
In the case of CCOc1ccc(-c2cc3c(=O)n(CCNC(=O)c4ccc(OC)c(F)c4)ccn3n2)cc1, the Potency is reported as “inactive”.
In the case of Cc1ccc(NC2=C(c3ccc(C(F)(F)F)cc3)C(=O)c3ccccc32)cc1F, the Potency is reported as 1.88 µM (active).
For COc1ccc(CCNC(=O)CCn2c(=O)c3ccccc3n(Cc3cc(C)ccc3C)c2=O)cc1OC, the Potency was “inactive”.
With CC(C)(C)NC(=O)c1ccc(-c2nnc3ccc(NC(=O)C4CC4)cn23)cc1 the Potency was 9.44 µM (active).
In the case of CCC(=O)N1c2ccccc2CC1C(=O)NCCc1ccccc1OC (stereo unspecified), the Potency is reported as “inactive”.
With O=C(NCc1ccncc1)[C@@H]1C[C@@H](c2ccc(F)cc2)N(Cc2ccccc2)C1 the Potency was “inactive”.
With O=C(CCc1nc2ccccc2s1)N1CCC(c2nc(C3CCOCC3)no2)CC1 the Potency was “inactive”.
With Cc1noc(C)c1CCC(=O)NC1CCc2nn(CC3CC3)c(=O)n2CC1 (stereo unspecified) the Potency was “inactive”.
With COc1ccc(OC)c(C2Nc3c(C)cc(C)cc3-c3cc(C)nn32)c1 (stereo unspecified) the Potency was “inactive”.
For Cc1cn2nc(-c3nc(C4CCCN(C(=O)c5cccs5)C4)no3)cc2c(=O)[nH]1 (stereo unspecified), the Potency was “inactive”.
In the case of Cc1cc(C)c2oc(=O)cc(CN3CCCCC3)c2c1, the Potency is reported as 13.3 µM (active).
With Cc1noc(CN(C)C(=O)C2C3C(=O)N(Cc4ccc(C)c(C)c4)C[C@@]34C=C[C@@H]2O4)n1 (stereo partly specified) the Potency was “inactive”.
With Cc1cc(Cl)c(S(=O)(=O)N2CCN(c3ccccn3)CC2)cc1OCC(=O)NC1CCCCC1 the Potency was 0.668 µM (active).
In the case of O=S(=O)(c1cccc(F)c1)N1CCC2(CC1)CC(Cc1nc(C3CC3)no1)CCO2 (stereo unspecified), the Potency is reported as “inactive”.
With CN1CC2(CCCN(CC3CC3)C2)c2cc(C(=O)NCCOc3ccccc3)ccc21 (stereo unspecified) the Potency was 17.2 µM (active).
For COc1ccc2[nH]cc(CCNC(=O)C3(Cc4ccccc4)CCCCC(=O)N3)c2c1 (stereo unspecified), the Potency was 5.96 µM (active).
With COc1ccccc1NCc1cc(=O)oc2c(C)c(O)ccc12 the Potency was 5.96 µM (active).
For CC(C)CN1C(=O)c2cccn2CC1C(=O)O (stereo unspecified), the Potency was “inactive”.
With COc1ccc(C2=CC(c3ccc(F)cc3)n3ncc(C(=O)Nc4ccc(C)cc4)c3N2)cc1 (stereo unspecified) the Potency was 2.37 µM (active).
In the case of O=C1N(c2ccccc2C(F)(F)F)O[C@@]1(c1ccccc1)C1CCCC1, the Potency is reported as 2.99 µM (active).
With c1ccc(-c2nc(-c3ccncc3)no2)c(OC2CCN(C3CCCC3)C2)c1 (stereo unspecified) the Potency was 15 µM (active).
In the case of COc1ccc(N=C2NC(=O)/C(=C\c3ccco3)S2)cc1, the Potency is reported as “inactive”.
With O=C(Nc1ccc(S(=O)(=O)N2CCOCC2)cc1)c1cc(-c2cc(Cl)ccc2O)n[nH]1 the Potency was 2.66 µM (active).
For Cc1ccc(NC(=O)c2cc(-c3ccc[nH]3)n[nH]2)cc1C, the Potency was “inactive”.
With O=C(c1cnc2n1CCN(CCc1ccccc1)CC2)N1CCC(c2ccccc2)CC1 the Potency was “inactive”.
For CCC(C)NC(=O)CSc1nc2cc3c(cc2c(=O)n1CCCC(=O)NCc1ccc2c(c1)OCO2)OCO3 (stereo unspecified), the Potency was “inactive”.
In the case of CC1CCN(c2ccc(C(=O)NCc3ccco3)cc2[N+](=O)[O-])CC1, the Potency is reported as 6.68 µM (active).
In the case of CCOc1cc(C2c3c(-c4ccccc4O)n[nH]c3C(=O)N2Cc2cccnc2)ccc1O (stereo unspecified), the Potency is reported as “inactive”.
In the case of CC1CCN(C(=O)C[C@@H]2c3nc(NC(=O)c4cccc(F)c4)sc3C[C@@H]3[C@](C)(CO)[C@H](O)CC[C@]32C)CC1, the Potency is reported as 10.6 µM (active).
For CC(C)(C)c1ccc(C(=O)N2CCN(C(=O)c3nnn4c3COC(c3ccccc3)C4)CC2)cc1 (stereo unspecified), the Potency was 10.6 µM (active).
For Cc1ccc(-c2onc3ccc(C(=O)O)cc23)cc1, the Potency was “inactive”.
In the case of CC1Oc2ccc(NC(=O)c3ccc(Cl)c(Cl)c3)cc2CN(Cc2ccccc2F)C1=O (stereo unspecified), the Potency is reported as “inactive”.
For CS(=O)(=O)c1ccc(-c2cnc([C@@H]3COCCN3Cc3ccccc3)[nH]2)cc1, the Potency was “inactive”.
In the case of COc1cnc(-c2ccccn2)nc1Sc1ccc(Cl)cc1, the Potency is reported as 5.96 µM (active).
In the case of CC(NC(=O)c1ccc(NC(=O)c2ccco2)cc1)c1ccccc1 (stereo unspecified), the Potency is reported as “inactive”.
With Cc1ccc(Cl)cc1N1CCN(C(=O)c2cn(CC(C)C)c(=O)c3c2c2ccccc2n3C)CC1 the Potency was 3.35 µM (active).
For Cc1cc([N+](=O)[O-])ccc1NC(=O)COc1nsnc1N1CCOCC1, the Potency was 6.68 µM (active).
In the case of CCc1ccc(S(=O)(=O)Nc2cc(-c3cn4ccccc4n3)ccc2C)cc1, the Potency is reported as “inactive”.
For COc1cc(OC)cc(-c2cc3nc4c(c(N5CCN(c6ncccn6)CC5)n3n2)CCCC4)c1, the Potency was 4.22 µM (active).
With CC1(c2ccccn2)Nc2ccccc2-c2nc3ccccc3n21 (stereo unspecified) the Potency was 5.31 µM (active).
With CC1(C)C(=O)N(CC2CCOCC2)[C@H]2CN(CCCc3ccccc3)C[C@@H]2[S+]1(=O)[O-] the Potency was “inactive”.
For O=C(NC[C@H]1OC[C@@H](NCc2ccccc2F)[C@@H]1O)Nc1ccccc1, the Potency was “inactive”.
For Cc1ccc2c(c1)COc1c3ccc(C(=O)O)cc3nn1-2, the Potency was “inactive”.
With Fc1ccc(-c2ccc3ncc(Nc4ccnc(N5CCOCC5)c4)n3n2)cc1 the Potency was 1.72 µM (active).
For Fc1ccc(N2CCN(Cc3cccn3-c3nnc(N4CCN(C5CCCCC5)CC4)s3)CC2)cc1, the Potency was 11.9 µM (active).
With CN(CCc1ccccn1)c1ccc(-c2nc(COc3ccccc3)no2)cn1 the Potency was “inactive”.
For CN(C)S(=O)(=O)N1CCCC(Cn2c(C3CC3)nc3cccnc32)C1 (stereo unspecified), the Potency was “inactive”.
In the case of Cc1ccc(CN2CCc3oc(C)c(C(=O)N(C)CC(=O)N4CCCC4)c3C2)cc1, the Potency is reported as “inactive”.
With CS(=O)(=O)N1CCC(C2CCN(C(=O)Cc3ccc(Cl)cc3)C2)CC1 (stereo unspecified) the Potency was “inactive”.
In the case of Cc1cccc(C(=O)NC2CCN(c3cc(-c4ccc(Cl)cc4)[nH]n3)C2)c1 (stereo unspecified), the Potency is reported as “inactive”.
With CCc1nc(NC(=O)C2c3ccccc3C(=O)N(CCOC)C23CCCC3)sc1C (stereo unspecified) the Potency was 5.96 µM (active).
For Cc1noc(-c2cn(C3CCN(C(=O)C(C)Oc4ccc(Cl)cc4)CC3)nn2)n1 (stereo unspecified), the Potency was “inactive”.
In the case of COc1ccc(-c2cc(-c3ccc(N4CCOCC4)nc3)cn3cncc23)cc1, the Potency is reported as 7.69 µM (active).
For COc1ccc(C2=NOC3(CCN([S+](=O)([O-])c4cccc(OC)c4)C3)C2)cc1 (stereo unspecified), the Potency was “inactive”.
In the case of CCc1ccc(CNC(=O)c2cc3cc4ccc(OC)cc4nc3o2)cc1, the Potency is reported as “inactive”.
In the case of CCSc1nc2sc3c(c2c(=O)n1-c1ccccc1)CCN(C)C3, the Potency is reported as 6.68 µM (active).
In the case of COc1ccc(C(=O)NCc2nnc3ccc(-c4ccc(F)cc4)nn23)c(OC)c1, the Potency is reported as “inactive”.
For CCOC(=O)C1CCN(C(=O)c2c(C)oc3c2C(=O)c2ccccc2C3=O)CC1, the Potency was 0.531 µM (active).
For CC(=O)Nc1cccc(-c2cn(C)c(=O)n3cc(COc4ccccc4)nc23)c1, the Potency was “inactive”.
With c1csc(-c2ccnc(N[C@H]3CO[C@H]4[C@@H]3OC[C@@H]4NCC3CCCCC3)n2)c1 the Potency was 12.2 µM (active).
For CN(C)Cc1cc(C[C@@H]2C[C@H](NCc3ccccc3O)C2(C)C)no1, the Potency was 17.2 µM (active).
In the case of O=C(CC1C(=O)N(Cc2ccccc2)C(=S)N1CCN1CCOCC1)Nc1ccc(F)cc1 (stereo unspecified), the Potency is reported as 5.31 µM (active).
With COc1ccc(CC(=O)N2CCC(Oc3ncccc3C(=O)N3CCCCC3)C2)cc1 (stereo unspecified) the Potency was 9.44 µM (active).
For Cc1nnc(SCC(=O)Nc2nccs2)o1, the Potency was “inactive”.
In the case of CCCc1noc(-c2ccn3c(CNC(=O)c4ccc5ccccc5n4)nnc3c2)n1, the Potency is reported as “inactive”.
For CCn1ccc2sc(C)c(C(=O)N3CCC(Cc4ccccc4)CC3)c2c1=O, the Potency was “inactive”.
With CN(Cc1cccnc1)Cc1ccccc1C(F)(F)F the Potency was “inactive”.
In the case of O=C(c1ccccc1OCC1CCCN(Cc2ccncc2F)C1)N1CCCC1 (stereo unspecified), the Potency is reported as 10.6 µM (active).
